Seven compounds from PubChem BioAssay (NCATS) can be followed below.

A short description of test [1]: Quantitative High-Throughput drug screen in 47 multiple myeloma cell lines against the NCATS MIPE library collection: FR4_PLB cell viability assay (AID 1918924; note: potency is the fitted concentration of half-maximal effect; nearly all actives have a fitted effect of over 35% in size). The method in brief: (§1)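 Relative luminescence from CellTiter-Glo served as the viability signal, referenced to DMSO-treated (100%) and cell-free medium (0%) controls. Treatment lasted 48 hours at 37C with 500 cells per well.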

The nature of test [2]: Quantitative High-Throughput drug screen in 47 multiple myeloma cell lines against the NCATS MIPE library collection: Delta47_JCRB cell viability assay (AID 1918925; note: potency is the fitted concentration of half-maximal effect; nearly all actives have a fitted effect of over 45% in size). The method in brief: (§2)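 We plated 500 myeloma cells per well, pinned in MIPE 4.0 compounds, and incubated for 48 hours at 37C. ATP was then quantified with CellTiter-Glo, with DMSO and media-only wells defining 100% and 0%.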

The nature of test [3]: Quantitative High-Throughput drug screen in 47 multiple myeloma cell lines against the NCATS MIPE library collection: EJM_DSMZ cell viability assay (AID 1918926; note: potency is the fitted concentration of half-maximal effect; nearly all actives have a fitted effect of over 30% in size). The method in brief: as §2
Test [4] is described as follows: Quantitative High-Throughput drug screen in 47 multiple myeloma cell lines against the NCATS MIPE library collection: AMO1_DSMZ cell viability assay (AID 1918927; note: potency is the fitted concentration of half-maximal effect; nearly all actives have a fitted effect of over 30% in size). The method in brief:
as §2

Test [5] is described as follows: Quantitative High-Throughput drug screen in 47 multiple myeloma cell lines against the NCATS MIPE library collection: ARP1_JJKsccF8 cell viability assay (AID 1918928; note: potency is the fitted concentration of half-maximal effect; nearly all actives have a fitted effect of over 40% in size). The method in brief:
(§3)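 CellTiter-Glo luminescence after 48 h exposure gives viability, scaled between DMSO-only (100%) and media-only (0%) controls. Library compounds are pinned onto 500 myeloma cells per well, incubated at 37C with 5% CO2.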

Test [6] in a line: Quantitative High-Throughput drug screen in 47 multiple myeloma cell lines against the NCATS MIPE library collection: JIM1_ECACC cell viability assay (AID 1918964; note: potency is the fitted concentration of half-maximal effect). The method in brief: as §2
Test [7] can be described thus: Quantitative High-Throughput drug screen in 47 multiple myeloma cell lines against the NCATS MIPE library collection: Karpas25_ECACC cell viability assay (AID 1918968; note: potency is the fitted concentration of half-maximal effect; nearly all actives have a fitted effect of over 35% in size). The method in brief: as §2
Test [8] can be described thus: Quantitative High-Throughput drug screen in 47 multiple myeloma cell lines against the NCATS MIPE library collection: KMS27_JCRB cell viability assay (AID 1918970). Note: potency is the fitted concentration of half-maximal effect; nearly all actives have a fitted effect of over 30% in size. The method in brief: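 Myeloma cells (500 per well) were exposed to MIPE 4.0 compounds for 48 h at 37 °C, 5% CO2; viability was read as ATP luminescence with CellTiter-Glo, normalized to DMSO-only (100%) and media-only (0%) wells.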

Test [9] in a line: Quantitative High-Throughput drug screen in 47 multiple myeloma cell lines against the NCATS MIPE library collection: ARD_JJKsccE7 cell viability assay (AID 1918929; note: potency is the fitted concentration of half-maximal effect). The method in brief: as §2
A short description of test [10]: Quantitative High-Throughput drug screen in 47 multiple myeloma cell lines against the NCATS MIPE library collection: Karpas620_DSMZ cell viability assay (AID 1918959). Note: potency is the fitted concentration of half-maximal effect; nearly all actives have a fitted effect of over 30% in size. The method in brief:
as §1

Test [11] is described as follows: Quantitative High-Throughput drug screen in 47 multiple myeloma cell lines against the NCATS MIPE library collection: KMM1_JCRB cell viability assay (AID 1918960). The method in brief: as §3
Test [12] in a line: Quantitative High-Throughput drug screen in 47 multiple myeloma cell lines against the NCATS MIPE library collection: KHM11_PLB cell viability assay (AID 1918962). Note: potency is the fitted concentration of half-maximal effect; nearly all actives have a fitted effect of over 35% in size. The method in brief: as §1
Test [13] can be described thus: Quantitative High-Throughput drug screen in 47 multiple myeloma cell lines against the NCATS MIPE library collection: JIM3_ECACC cell viability assay (AID 1918963; note: potency is the fitted concentration of half-maximal effect; nearly all actives have a fitted effect of over 35% in size). The method in brief:
as §1

The nature of test [14]: Quantitative High-Throughput drug screen in 47 multiple myeloma cell lines against the NCATS MIPE library collection: INA6_PLB cell viability assay (AID 1918965; note: potency is the fitted concentration of half-maximal effect; nearly all actives have a fitted effect of over 55% in size). The method in brief: as §1
Test [15] in a line: Quantitative High-Throughput drug screen in 47 multiple myeloma cell lines against the NCATS MIPE library collection: JJN3_DSMZ cell viability assay (AID 1918966; note: potency is the fitted concentration of half-maximal effect; nearly all actives have a fitted effect of over 50% in size). The method in brief: as §2
Test [16] can be described thus: Quantitative High-Throughput drug screen in 47 multiple myeloma cell lines against the NCATS MIPE library collection: H1112_PLB cell viability assay (AID 1918967). The method in brief: as §2
Test [17] in a line: Primary redox qHTS assay for identification of artifact compounds. (AID 1845223). The method in brief: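 Redox-cycling detection via DTT (250 uM final) oxidation coupled to Amplex Red (25 uM)/HRP (250 mU/mL) in HBSS. 15 min preincubation plus 30 min after DTT, room temperature. Ex/Em 525/598 nm; 4-parameter Hill fit against DMSO and 10 uM DA3003.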
Test [18] can be described thus: Quantitative High-Throughput drug screen in 47 multiple myeloma cell lines against the NCATS MIPE library collection: Karpas417_ECACC cell viability assay (AID 1918961). Note: potency is the fitted concentration of half-maximal effect. The note with it: Karpas417 myeloma viability, CellTiter-Glo ATP luminescence, 48 h; viability (% of DMSO): at 45.8 µM (top of the series). The method in brief:
as §1

Each structure is given as a SMILES string. Results filed as inconclusive are left out. Active and inactive are the calls of the source. Calls come from the whole dose curve; as a rule, active = well fitted curve in the direction sought with a large enough effect; inconclusive = small, poorly fitted or top-dose-only effect, or another doubt; inactive = no such curve, though single readings can be large; an effect the other way counts as inactive or inconclusive.

Regarding `N[C@H](CSC(c1ccccc1)(c1ccccc1)c1ccccc1)C(=O)O`, the Potency in test [1] was 5260 nM (active); in test [2], 7430 nM (active); in test [3] it was 18700 nM (active); in test [4] it was 23500 nM (active); in test [5], 13200 nM (active); in test [6] it was 14800 nM (active). For the same compound, the Potency in test [7] was 11800 nM (active); in test [8], 18700 nM (active).
Consider `CO[C@H]1C=CC=C(C)C(=O)NC2=CC(=O)C(NCCN(C)C)=C(C[C@@H](C)C[C@H](OC)[C@@H](O)[C@@H](C)C=C(C)[C@@H]1OC(N)=O)C2=O`, for which the Potency in test [1] was 166 nM (active); in [2] it was 46.9 nM (active); in [3], 1480 nM (active); in [4], 46.9 nM (active); in test [5] it was 11.8 nM (active); in test [9] it was 1 nM (active). For the same compound, the Potency in test [10] is 296 nM (active); in test [11], 52.6 nM (active); in [12], 37.2 nM (active); in test [13] it was 74.3 nM (active); in [6] it was 20.9 nM (active); in test [14] it was 23.5 nM (active). Moreover, the Potency is 29.6 nM (active) in [15], 3320 nM (active) in [16], 59 nM (active) in test [7] and 26.4 nM (active) in test [8].
With `Cc1c(O)cccc1C(=O)N[C@@H](CSc1ccccc1)[C@H](O)CN1C[C@H]2CCCC[C@@H]2C[C@@H]1C(=O)NC(C)(C)C`, the Potency is 26400 nM (active) in test [1]; 20900 nM (active) in [2]; 23500 nM (active) in test [3]; 16600 nM (active) in test [4]; 23500 nM (active) in test [5]; 16600 nM (active) in test [9]. The Potency was 14800 nM (active) in test [10]; 18700 nM (active) in test [11]; 18700 nM (active) in test [12]; 20900 nM (active) in [13]; 9350 nM (active) in test [6]; 23500 nM (active) in test [14]. Besides, the figures for the Potency in test [7] and in test [8] were 14800 nM (active) and 16600 nM (active), respectively.
In the case of `CCCNC(=O)NS(=O)(=O)c1ccc(Cl)cc1`, in test [17], the outcome was inactive.
Turning to `Oc1ccc(C2=Cc3ccc(O)cc3OC2)cc1`, the Potency in [1] was 1320 nM (active); in [2], 833 nM (active); in test [3] it was 2350 nM (active); in [4], 2640 nM (active); in test [5], 4180 nM (active); in test [9] it was 1660 nM (active). Also, the Potency in test [11] is 2640 nM (active); in [18], 2640 nM (active); in test [6] it was 3320 nM (active); in [14], 662 nM (active); in test [15], 1480 nM (active); in test [7], 1480 nM (active). Besides, the Potency in test [8] was 2090 nM (active).
Consider `CCc1ccc(OCc2ccccc2C(=O)Nc2ccc3nc(C)cc(N)c3c2)cc1`, for which the Potency is 8330 nM (active) in test [1]; 1180 nM (active) in test [2]; 7430 nM (active) in [3]; 3320 nM (active) in [4]; 7430 nM (active) in test [5]; 2640 nM (active) in test [9]. Further, the Potency in test [10] was 1050 nM (active); in [11] it was 2640 nM (active); in test [18], 1870 nM (active); in [12] it was 2350 nM (active); in test [13] it was 2640 nM (active); in test [6], 2640 nM (active). The Potency in test [14] was 2640 nM (active); in test [16], 2960 nM (active); in test [7], 1320 nM (active); in test [8], 1870 nM (active).
`CC(C)=CC[C@@H](O)C1=CC(=O)c2c(O)ccc(O)c2C1=O`: the Potency was 662 nM (active) in [1]; 8330 nM (active) in [2]; 418 nM (active) in test [3]; 4180 nM (active) in [4]; 1320 nM (active) in test [5]; 9350 nM (active) in test [10]. The Potency in test [13] was 16600 nM (active); in [14] it was 296 nM (active); in test [16], 7430 nM (active); in test [7], 5260 nM (active); in test [8], 20900 nM (active).
